The target in assay [1] is BDNF/NT-3 growth factors receptor (Homo sapiens) (UniProt Q16620). The note with it: at 10 µM.
The target in assay [2] is T1, Tyrosine-protein kinase TXK (Homo sapiens) (UniProt P42681).
T1 sequence (whole entry): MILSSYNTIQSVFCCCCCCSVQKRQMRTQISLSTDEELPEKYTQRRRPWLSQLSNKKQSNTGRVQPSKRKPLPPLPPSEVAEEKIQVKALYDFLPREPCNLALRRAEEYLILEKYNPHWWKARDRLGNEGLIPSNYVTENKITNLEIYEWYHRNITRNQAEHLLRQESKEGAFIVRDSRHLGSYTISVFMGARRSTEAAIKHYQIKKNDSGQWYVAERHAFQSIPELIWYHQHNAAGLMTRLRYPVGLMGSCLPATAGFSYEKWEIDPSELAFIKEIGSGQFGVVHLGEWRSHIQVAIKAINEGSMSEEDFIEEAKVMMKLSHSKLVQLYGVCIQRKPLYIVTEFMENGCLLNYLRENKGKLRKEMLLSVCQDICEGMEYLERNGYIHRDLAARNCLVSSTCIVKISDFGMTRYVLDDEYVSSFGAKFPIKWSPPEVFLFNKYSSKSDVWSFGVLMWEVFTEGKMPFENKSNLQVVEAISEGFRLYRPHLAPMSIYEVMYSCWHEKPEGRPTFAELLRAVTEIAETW
The settings on record: at 1 µM.

Assay [3] has as its target T1, Tyrosine-protein kinase TXK (Homo sapiens). The settings on record: at 10 µM.
The target in assay [4] is T2, Serine/threonine-protein kinase ULK2 (Homo sapiens) (UniProt Q8IYT8).
T2 sequence (whole entry): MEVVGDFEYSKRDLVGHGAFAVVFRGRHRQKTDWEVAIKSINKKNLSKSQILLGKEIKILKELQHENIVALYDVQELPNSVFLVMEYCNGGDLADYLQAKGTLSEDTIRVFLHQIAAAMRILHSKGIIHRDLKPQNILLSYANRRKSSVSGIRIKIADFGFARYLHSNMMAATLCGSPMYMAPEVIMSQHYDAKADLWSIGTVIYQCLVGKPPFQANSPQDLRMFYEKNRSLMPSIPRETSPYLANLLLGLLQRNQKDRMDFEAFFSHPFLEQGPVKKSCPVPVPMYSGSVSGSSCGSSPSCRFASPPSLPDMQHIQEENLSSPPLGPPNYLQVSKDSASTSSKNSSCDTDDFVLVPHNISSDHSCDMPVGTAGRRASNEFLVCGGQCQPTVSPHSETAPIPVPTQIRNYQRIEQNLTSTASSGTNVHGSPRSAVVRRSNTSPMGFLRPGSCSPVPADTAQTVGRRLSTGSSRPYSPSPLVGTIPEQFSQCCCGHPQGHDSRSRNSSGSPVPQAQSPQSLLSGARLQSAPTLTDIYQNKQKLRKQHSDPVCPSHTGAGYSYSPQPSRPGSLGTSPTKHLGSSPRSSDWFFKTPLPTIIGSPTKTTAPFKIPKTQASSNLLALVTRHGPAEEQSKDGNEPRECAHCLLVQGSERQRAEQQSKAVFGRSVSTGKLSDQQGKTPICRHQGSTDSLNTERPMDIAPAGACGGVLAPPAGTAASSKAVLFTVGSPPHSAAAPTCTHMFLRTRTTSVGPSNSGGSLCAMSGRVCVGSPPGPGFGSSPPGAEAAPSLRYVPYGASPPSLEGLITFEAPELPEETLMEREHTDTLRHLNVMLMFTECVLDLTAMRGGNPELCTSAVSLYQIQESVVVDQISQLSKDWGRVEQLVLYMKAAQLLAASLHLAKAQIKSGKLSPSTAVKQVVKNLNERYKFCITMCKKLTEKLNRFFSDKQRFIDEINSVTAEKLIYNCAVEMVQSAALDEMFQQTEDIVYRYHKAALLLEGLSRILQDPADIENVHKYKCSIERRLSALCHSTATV
The settings on record: at 1 µM.

Assay [5] concerns the target T2, Serine/threonine-protein kinase ULK2 (Homo sapiens). The settings on record: at 10 µM.
The target in assay [6] is T3, Serine/threonine-protein kinase ULK3 (Homo sapiens) (UniProt Q6PHR2).
T3 sequence (whole entry): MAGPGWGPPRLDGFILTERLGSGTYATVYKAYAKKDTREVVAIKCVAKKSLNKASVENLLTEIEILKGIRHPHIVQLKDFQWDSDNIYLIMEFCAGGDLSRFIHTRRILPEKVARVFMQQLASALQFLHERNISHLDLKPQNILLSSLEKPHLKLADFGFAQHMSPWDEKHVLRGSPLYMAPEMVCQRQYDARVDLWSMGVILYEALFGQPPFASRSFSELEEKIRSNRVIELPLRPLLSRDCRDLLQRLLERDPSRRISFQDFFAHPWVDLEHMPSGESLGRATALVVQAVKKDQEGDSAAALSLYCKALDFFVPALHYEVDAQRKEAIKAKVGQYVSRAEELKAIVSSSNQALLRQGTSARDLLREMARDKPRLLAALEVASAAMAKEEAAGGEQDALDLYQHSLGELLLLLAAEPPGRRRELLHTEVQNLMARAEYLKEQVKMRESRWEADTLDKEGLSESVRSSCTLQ
The note with it: at 1 µM.

For assay [7], the target named is T3, Serine/threonine-protein kinase ULK3 (Homo sapiens). The settings on record: at 10 µM.
Assay [8] has as its target Serine/threonine-protein kinase VRK2 (Homo sapiens) (UniProt Q86Y07). The settings on record: at 10 µM.
Assay [9] has as its target Serine/threonine-protein kinase WNK2 (Homo sapiens) (UniProt Q9Y3S1). The settings on record: at 1 µM.
Assay [10] shares this target. The note with it: at 10 µM.
In assay [11] the target is Serine/threonine-protein kinase WNK3 (Homo sapiens) (UniProt Q9BYP7). The note with it: at 1 µM.
The target is the same in assay [12]. The note with it: at 10 µM.
For assay [13], the target named is Tyrosine-protein kinase Yes (Homo sapiens) (UniProt P07947). The note with it: at 1 µM.
Assay [14] has the same target. The note with it: at 10 µM.
The target in assay [15] is T4, Tyrosine-protein kinase ZAP-70 (Homo sapiens) (UniProt P43403).
T4 sequence (whole entry): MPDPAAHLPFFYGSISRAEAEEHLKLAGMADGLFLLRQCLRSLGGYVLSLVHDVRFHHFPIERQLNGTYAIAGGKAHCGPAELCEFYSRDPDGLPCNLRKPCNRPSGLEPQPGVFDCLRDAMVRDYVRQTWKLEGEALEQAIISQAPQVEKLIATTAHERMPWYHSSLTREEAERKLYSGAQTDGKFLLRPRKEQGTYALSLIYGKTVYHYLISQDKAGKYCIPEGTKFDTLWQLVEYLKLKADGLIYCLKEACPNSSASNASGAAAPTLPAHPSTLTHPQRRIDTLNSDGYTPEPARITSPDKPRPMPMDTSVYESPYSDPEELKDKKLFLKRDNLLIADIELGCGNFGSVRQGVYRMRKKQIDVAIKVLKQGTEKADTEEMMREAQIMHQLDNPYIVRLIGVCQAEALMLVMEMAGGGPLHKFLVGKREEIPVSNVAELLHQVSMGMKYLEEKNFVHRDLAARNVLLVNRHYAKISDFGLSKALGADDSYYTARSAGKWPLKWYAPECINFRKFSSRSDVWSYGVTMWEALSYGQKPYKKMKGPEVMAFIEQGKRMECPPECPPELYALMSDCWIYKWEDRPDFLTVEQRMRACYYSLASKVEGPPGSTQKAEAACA
The note with it: at 1 µM.

Assay [16] concerns the target Death-associated protein kinase 3 (Homo sapiens) (UniProt O43293). The note with it: at 1 µM.
Assay [17] has the same target. The settings on record: at 10 µM.
In assay [18] the target is RAF proto-oncogene serine/threonine-protein kinase (Homo sapiens) (UniProt P04049). The note with it: at 1 µM.
The target is the same in assay [19]. The note with it: at 10 µM.
The target of assay [20] is Serine/threonine-protein kinase VRK2 (Homo sapiens) (UniProt Q86Y07). The note with it: at 1 µM.

Structures are written as SMILES.

The term residual activity denotes the signal under treatment as a percentage of the control signal.

BDNF/NT-3 growth factors receptor (Homo sapiens), sequence (Q16620 32-822 limits assumed): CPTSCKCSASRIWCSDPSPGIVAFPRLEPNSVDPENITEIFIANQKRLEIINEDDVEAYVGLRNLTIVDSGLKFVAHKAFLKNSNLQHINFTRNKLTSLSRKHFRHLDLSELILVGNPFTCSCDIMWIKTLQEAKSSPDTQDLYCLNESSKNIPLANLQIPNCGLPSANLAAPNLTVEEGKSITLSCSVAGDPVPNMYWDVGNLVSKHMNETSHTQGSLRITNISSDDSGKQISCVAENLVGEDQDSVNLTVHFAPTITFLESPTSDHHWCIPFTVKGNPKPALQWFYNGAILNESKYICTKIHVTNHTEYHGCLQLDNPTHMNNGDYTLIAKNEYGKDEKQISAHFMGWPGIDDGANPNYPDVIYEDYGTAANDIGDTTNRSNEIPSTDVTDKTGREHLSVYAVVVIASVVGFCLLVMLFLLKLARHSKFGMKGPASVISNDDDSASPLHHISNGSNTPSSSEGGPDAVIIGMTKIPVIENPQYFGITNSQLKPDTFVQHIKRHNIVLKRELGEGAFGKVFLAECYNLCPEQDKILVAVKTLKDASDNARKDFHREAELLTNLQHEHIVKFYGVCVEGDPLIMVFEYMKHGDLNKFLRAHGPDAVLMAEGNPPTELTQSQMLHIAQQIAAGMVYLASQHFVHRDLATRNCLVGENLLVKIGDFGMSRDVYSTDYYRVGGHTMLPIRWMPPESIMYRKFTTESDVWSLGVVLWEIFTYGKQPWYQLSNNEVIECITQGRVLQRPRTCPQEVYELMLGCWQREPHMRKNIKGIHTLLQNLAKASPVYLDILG
Tyrosine-protein kinase Yes (Homo sapiens), sequence (P07947 2-543 limits assumed): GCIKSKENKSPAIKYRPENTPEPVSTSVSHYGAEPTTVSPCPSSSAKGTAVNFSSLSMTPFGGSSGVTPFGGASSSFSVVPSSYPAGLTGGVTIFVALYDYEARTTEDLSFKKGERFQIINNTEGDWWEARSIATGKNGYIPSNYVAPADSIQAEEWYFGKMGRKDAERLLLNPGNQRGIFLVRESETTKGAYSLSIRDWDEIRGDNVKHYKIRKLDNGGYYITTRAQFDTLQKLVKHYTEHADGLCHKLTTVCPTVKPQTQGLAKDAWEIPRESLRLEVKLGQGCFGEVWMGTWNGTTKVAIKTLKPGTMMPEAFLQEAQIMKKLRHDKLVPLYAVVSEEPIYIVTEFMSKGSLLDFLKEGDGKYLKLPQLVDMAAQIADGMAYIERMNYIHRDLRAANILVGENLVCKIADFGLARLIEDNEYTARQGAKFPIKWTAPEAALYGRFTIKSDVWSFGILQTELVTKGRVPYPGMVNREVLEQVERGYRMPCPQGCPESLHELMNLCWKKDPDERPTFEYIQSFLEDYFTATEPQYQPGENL
Serine/threonine-protein kinase WNK2 (Homo sapiens), sequence (Q9Y3S1 whole entry): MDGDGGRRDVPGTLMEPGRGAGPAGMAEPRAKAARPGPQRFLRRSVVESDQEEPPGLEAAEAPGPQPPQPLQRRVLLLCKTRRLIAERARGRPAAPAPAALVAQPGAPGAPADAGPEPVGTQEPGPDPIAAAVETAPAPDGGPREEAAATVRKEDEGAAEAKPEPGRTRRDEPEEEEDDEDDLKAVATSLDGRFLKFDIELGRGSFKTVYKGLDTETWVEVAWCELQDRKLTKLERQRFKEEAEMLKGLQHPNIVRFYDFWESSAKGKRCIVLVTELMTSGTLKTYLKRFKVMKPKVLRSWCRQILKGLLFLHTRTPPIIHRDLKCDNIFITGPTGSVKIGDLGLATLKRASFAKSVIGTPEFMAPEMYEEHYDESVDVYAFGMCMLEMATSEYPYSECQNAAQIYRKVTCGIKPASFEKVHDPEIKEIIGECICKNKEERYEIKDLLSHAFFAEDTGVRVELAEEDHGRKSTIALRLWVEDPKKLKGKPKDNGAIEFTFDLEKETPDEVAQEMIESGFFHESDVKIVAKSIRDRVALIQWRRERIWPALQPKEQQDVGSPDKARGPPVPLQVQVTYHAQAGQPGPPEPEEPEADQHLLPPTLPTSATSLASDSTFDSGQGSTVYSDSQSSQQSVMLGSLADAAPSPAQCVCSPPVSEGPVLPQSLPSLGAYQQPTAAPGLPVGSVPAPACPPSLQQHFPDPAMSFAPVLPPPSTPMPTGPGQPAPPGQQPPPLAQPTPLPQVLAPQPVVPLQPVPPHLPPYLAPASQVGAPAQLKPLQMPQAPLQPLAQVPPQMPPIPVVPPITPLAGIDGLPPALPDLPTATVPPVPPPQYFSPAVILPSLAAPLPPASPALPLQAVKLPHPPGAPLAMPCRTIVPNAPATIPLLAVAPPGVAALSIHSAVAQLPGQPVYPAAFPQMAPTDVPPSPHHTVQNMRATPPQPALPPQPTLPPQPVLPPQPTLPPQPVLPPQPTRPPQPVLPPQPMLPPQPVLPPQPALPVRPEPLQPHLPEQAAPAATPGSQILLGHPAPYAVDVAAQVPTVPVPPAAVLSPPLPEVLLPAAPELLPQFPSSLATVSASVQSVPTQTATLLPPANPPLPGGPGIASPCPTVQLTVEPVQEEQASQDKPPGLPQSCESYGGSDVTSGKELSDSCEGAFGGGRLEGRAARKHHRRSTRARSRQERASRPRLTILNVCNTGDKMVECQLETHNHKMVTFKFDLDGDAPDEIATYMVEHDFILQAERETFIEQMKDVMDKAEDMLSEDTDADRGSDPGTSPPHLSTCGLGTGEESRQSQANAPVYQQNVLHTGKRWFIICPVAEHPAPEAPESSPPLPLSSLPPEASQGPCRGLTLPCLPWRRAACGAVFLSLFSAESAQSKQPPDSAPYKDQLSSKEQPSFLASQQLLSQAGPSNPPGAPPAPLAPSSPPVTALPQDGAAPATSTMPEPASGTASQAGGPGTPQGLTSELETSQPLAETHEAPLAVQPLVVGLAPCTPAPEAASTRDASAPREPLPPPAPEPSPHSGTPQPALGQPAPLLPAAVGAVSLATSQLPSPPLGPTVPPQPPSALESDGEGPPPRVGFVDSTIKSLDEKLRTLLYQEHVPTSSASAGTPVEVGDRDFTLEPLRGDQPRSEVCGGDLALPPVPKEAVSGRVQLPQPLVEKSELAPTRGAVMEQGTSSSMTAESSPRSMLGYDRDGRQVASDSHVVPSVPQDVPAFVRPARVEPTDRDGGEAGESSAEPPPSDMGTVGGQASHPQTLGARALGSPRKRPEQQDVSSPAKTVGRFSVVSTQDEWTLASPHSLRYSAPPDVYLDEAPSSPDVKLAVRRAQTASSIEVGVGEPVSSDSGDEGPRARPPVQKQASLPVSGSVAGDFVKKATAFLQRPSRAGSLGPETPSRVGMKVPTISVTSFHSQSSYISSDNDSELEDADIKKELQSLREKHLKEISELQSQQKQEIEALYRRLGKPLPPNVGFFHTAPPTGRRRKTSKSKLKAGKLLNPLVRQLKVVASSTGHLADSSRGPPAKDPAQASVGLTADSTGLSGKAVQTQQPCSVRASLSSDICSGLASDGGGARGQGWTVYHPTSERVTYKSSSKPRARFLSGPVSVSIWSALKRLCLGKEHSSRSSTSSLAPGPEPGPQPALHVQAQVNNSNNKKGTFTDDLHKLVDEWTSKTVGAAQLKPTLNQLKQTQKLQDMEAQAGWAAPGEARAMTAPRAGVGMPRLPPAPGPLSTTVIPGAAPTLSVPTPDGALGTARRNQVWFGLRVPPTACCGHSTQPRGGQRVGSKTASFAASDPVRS
RAF proto-oncogene serine/threonine-protein kinase (Homo sapiens), sequence (P04049 whole entry): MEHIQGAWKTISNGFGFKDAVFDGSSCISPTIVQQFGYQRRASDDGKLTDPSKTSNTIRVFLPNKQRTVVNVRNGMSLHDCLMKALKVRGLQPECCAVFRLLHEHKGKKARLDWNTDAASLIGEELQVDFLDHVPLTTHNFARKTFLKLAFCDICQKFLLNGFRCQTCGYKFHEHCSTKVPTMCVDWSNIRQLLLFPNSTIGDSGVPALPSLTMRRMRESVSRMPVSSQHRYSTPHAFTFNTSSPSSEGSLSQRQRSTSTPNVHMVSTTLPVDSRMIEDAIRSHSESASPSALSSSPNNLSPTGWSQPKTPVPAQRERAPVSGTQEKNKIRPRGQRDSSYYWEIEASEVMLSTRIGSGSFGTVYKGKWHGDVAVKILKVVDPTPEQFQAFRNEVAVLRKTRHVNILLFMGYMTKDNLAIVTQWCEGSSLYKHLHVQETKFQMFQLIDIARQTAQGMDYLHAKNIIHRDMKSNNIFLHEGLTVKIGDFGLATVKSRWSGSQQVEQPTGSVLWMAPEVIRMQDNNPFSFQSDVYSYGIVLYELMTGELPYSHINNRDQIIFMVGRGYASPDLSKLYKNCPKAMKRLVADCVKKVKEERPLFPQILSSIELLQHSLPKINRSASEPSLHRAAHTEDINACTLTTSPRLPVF
Serine/threonine-protein kinase VRK2 (Homo sapiens), sequence (Q86Y07 whole entry): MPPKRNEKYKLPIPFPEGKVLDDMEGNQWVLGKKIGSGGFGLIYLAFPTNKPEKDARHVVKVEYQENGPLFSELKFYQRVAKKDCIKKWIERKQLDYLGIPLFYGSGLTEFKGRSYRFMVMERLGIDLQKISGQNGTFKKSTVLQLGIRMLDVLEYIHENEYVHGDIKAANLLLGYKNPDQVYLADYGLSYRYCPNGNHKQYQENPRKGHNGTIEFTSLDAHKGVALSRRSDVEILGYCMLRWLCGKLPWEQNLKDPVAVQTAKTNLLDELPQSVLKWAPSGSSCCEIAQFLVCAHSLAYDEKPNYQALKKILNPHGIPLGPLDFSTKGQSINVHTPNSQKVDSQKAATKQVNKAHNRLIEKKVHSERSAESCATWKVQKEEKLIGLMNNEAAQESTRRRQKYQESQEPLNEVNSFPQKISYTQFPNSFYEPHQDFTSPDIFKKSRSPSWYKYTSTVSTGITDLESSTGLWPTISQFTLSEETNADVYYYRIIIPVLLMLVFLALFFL

For the molecule `O=[N+]([O-])c1ccc(-c2nc(-c3ccc(F)cc3)c(-c3ccncc3)[nH]2)cc1`, the residual activity was 107% in [1]; 61% in assay [2]; 66% in [3]; 112% in assay [4]; 106% in assay [5]; 103% in [6]. In addition, the residual activity in assay [7] is 103%; in assay [8], 93%; in [9] it was 102% (inactive); in assay [10], 95%; in assay [11], 92% (inactive); in assay [12], 98%. For the same molecule, the residual activity in [13] is 103%; in [14] it was 102%; in [15], 122%; in assay [16], 92%; in [17], 102%; in assay [18], 20%. Further, in [19], the residual activity is 13%.

With `O=c1c2ccccc2[nH]c(=S)n1CCN1CCC(=C(c2ccc(F)cc2)c2ccc(F)cc2)CC1`, the residual activity in assay [1] worked out at 59%; in [2] it was 102%; in assay [3], 80%; in assay [4] it was 109%; in [5], 98%; in assay [6], 107%. For the same molecule, the residual activity was 94% in assay [7]; 116% (inactive) in assay [20]; 99% in [8]; 113% (inactive) in assay [9]; 94% in [10]; 116% (inactive) in assay [11]. Further, the residual activity in [12] came to 102%; in assay [13], 105%; in assay [14], 96%; in [15] it was 101%; in [16], 75%; in [17], 74%. Moreover, the residual activity in [18] came to 83%; in assay [19], 94%.

Regarding `CN(C)CCCn1cc(C2=C(c3c[nH]c4ccccc34)C(=O)NC2=O)c2ccccc21`, the residual activity in [1] was 14%; in assay [3] it was 79%; in assay [4] it was 110%; in [5], 88%; in [6], 101%; in [7], 61%. Moreover, the residual activity in assay [20] was 119% (inactive); in [8], 76%; in [9], 120% (inactive); in assay [10], 86%; in assay [11], 121% (inactive); in [13] it was 105%. Further, the residual activity was found to be 33% in assay [14]; 133% in assay [15]; 62% in [16]; 35% in [17]; 113% in [18]; 110% in assay [19].

For `N#CC(C#N)=C(N)/C(C#N)=C/c1ccc(O)cc1`, the residual activity was 116% in assay [1]; 78% in assay [2]; 67% in assay [3]; 100% in assay [6]; 92% in assay [7]; 100% (inactive) in [20]. Also, the residual activity in assay [8] is 94%; in assay [10], 83%; in [11], 96% (inactive); in assay [12], 75%; in assay [14], 93%; in [15], 128%. For the same molecule, the residual activity is 92% in [18] and 88% in assay [19].

Take `N#CCCc1ccc2c(c1)-c1[nH]c3ccc([N+](=O)[O-])cc3c1CC(=O)N2`: the residual activity in assay [1] is 65%; in [2], 26%; in [3], 9%; in [4], 47%; in [5] it was 21%; in assay [6] it was 33%. Moreover, the figures for the residual activity in assay [7], in assay [13] and in [14] were 6%, 9% and 0%, respectively.

Consider `Nc1cccc(-c2cc3c(Oc4cccc(O)c4)ncnc3[nH]2)c1`, for which the residual activity in assay [1] was 44%; in assay [2], 27%; in assay [3] it was 3%; in [5], 76%; in assay [6], 31%; in assay [7] it was 6%. For the same molecule, the residual activity in assay [20] was 100% (inactive); in assay [8] it was 89%; in assay [9], 88% (inactive); in [10] it was 40%; in [11] it was 93% (inactive); in [12], 49%. Further, the residual activity in assay [13] is 1%; in [14], -1%; in assay [16], 92%; in assay [18], 36%; in assay [19], 10%.

Take `COc1cc2ncc(-c3ccccc3)nc2cc1OC`: the residual activity was 37% in assay [1]; 96% in assay [2]; 73% in assay [3]; 86% in [7]; 94% in assay [10]; 126% (inactive) in assay [11]. Besides, the residual activity in assay [12] turned out to be 95%; in [16], 96%; in [17] it was 100%; in assay [18], 99%; in [19], 86%.

On to `c1ccc2c(-c3ccncc3)c[nH]c2c1`, for which the residual activity came out at 110% in assay [1]; 109% in [2]; 97% in [3]; 104% in assay [4]; 97% in assay [5]; 104% in assay [6]. Further, the residual activity is 82% in assay [7]; 101% (inactive) in assay [20]; 88% in assay [8]; 107% (inactive) in assay [9]; 75% in assay [10]; 98% (inactive) in assay [11]. For the same molecule, the residual activity in [12] was 96%; in assay [14], 97%; in [16] it was 110%; in [17], 107%; in assay [18] it was 73%; in assay [19] it was 81%.

The values are drawn from ChEMBL document CHEMBL2218924, “A broad activity screen in support of a chemogenomic map for kinase signalling research and drug discovery” (Biochem J, 2013).
